Assay outcomes: PubChem, National Center for Advancing Translational Sciences (NCATS)
Compounds with a hit are over-represented: about 4.3% of the library has one in this group of screens.
SW480 rereplic = induces DNA re-replication in SW480 colon adenocarcinoma cells | SW480 DNA re-replication, Hoechst DNA content imaging, 48 h | Potency, µM (doses to about 46.1 µM), usual class: activators | 1.8% of 340,000 active | AID 624297; also: nearly all actives have a fitted effect of over 55% in size
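First, 250 cells per well were seeded. Next, compound or vehicle (23 nL) was pinned in, plates sat 48 hr at 37 C. Finally Hoechst was added for 40 min before fluorescence scanning.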
MCF10A rereplic = induces DNA re-replication in MCF 10a normal breast cells; Potency, µM (doses to about 46.1 µM), actives largely listed as activators; 2.9% of 350,000 active; AID 624296; MCF 10A DNA re-replication, Hoechst nuclear intensity, 48 h; also: nearly all actives have a fitted effect of over 50% in size
uPA surface inh = blocks generation of uPA at the cell surface. 0.31% of 330,000 active. Potency, µM (series often up to 38.3 µM), usual class: inhibitors. AID 540303. cell surface uPA generation assay, qHTS; active = well fitted inhibition curve with a large enough effect; inconclusive = small, poorly fitted or top-dose-only effect; inactive = no such curve, though single readings can be large or run the other way; tested in mouse RAW 264.7 cells; also: nearly all actives have a fitted effect of over 55% in size
Giardia killer = Giardia lamblia killing; Giardia lamblia trophozoite viability; activity change, % at 7.66 µM, hits read low; 0.15% of 340,000 active; AID 540267; in the data active = activity change below about -80%; inconclusive = between about -30% and that limit;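 also: parasites exposed to compound for two days anaerobically before the ATP read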
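ATP-content bioluminescence gauges trophozoite survival. Cells (100/well) receive compound and incubate anaerobically for 48 hrs at 37 deg C; detection reagent follows for 15-30 min at room temperature.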
Numbers stand for hits; [ ] = dose if it differs, or a comment. Unless noted, calls follow the shape of the dose curve; as a rule, active = well fitted activation curve with a large enough effect; inconclusive = small, poorly fitted or top-dose-only effect; inactive = no such curve, though single readings can be large or run the other way.

Screening Cc1cccc(/C=N/n2c(C3CCCCC3)n[nH]c2=S)c1 returned SW480 rereplic inactive, MCF10A rereplic inactive, uPA surface inh inactive and Giardia killer inactive.
Screening Cc1ccc(C(=O)O/N=C(\N)c2cccc([N+](=O)[O-])c2)cc1 returned SW480 rereplic inactive, MCF10A rereplic inactive and Giardia killer inactive.
For O=c1[nH]c(SCc2ccccc2)ncc1S(=O)(=O)c1ccccc1 the results were Giardia killer inactive.
Screening Cc1onc(-c2ccccc2)c1C(=O)NCc1ccc(Cl)cc1 returned SW480 rereplic inactive, MCF10A rereplic inactive, uPA surface inh inactive and Giardia killer inactive.
For CC(/C=N/NC(=O)c1cc(-c2ccc(C)s2)[nH]n1)=C\c1ccccc1 the results were SW480 rereplic inconclusive, MCF10A rereplic 6.5µM, uPA surface inh inactive and Giardia killer inactive.
Screening Cn1nnnc1Sc1ncnc2scc(-c3ccc(Br)cc3)c12 returned SW480 rereplic inconclusive, MCF10A rereplic inconclusive, uPA surface inh inconclusive and Giardia killer inactive.
For Clc1cc(Cl)c(OCC#CI)cc1Cl the results were SW480 rereplic inconclusive and MCF10A rereplic 21.1µM.
Cc1nc(Nc2nc(CSc3ccc(Cl)cc3)cc(=O)[nH]2)nc2ccccc12 was read as SW480 rereplic inconclusive, MCF10A rereplic inactive, uPA surface inh inactive and Giardia killer inactive.
For COc1cc(/C=N/NC(=O)c2cc(C34CC5CC(CC(C5)C3)C4)[nH]n2)ccc1O the results were SW480 rereplic inactive, MCF10A rereplic 1.3µM, uPA surface inh inactive and Giardia killer inactive.
NC(=O)CCCn1c(C(=O)c2ccc(Cl)cc2)c2ccc([N+](=O)[O-])cc2[n+]1[O-] was read as SW480 rereplic inconclusive, MCF10A rereplic inactive, uPA surface inh 1.4µM and Giardia killer -87.
Screening O=C(N/N=C/c1cccs1)c1cc(C2CC2)nc2ccccc12 returned SW480 rereplic 18µM, MCF10A rereplic 8.2µM, uPA surface inh inactive and Giardia killer inactive.
O=C(N/N=C/c1ccc(F)cc1)c1cc(-c2ccccn2)nc2ccccc12 was read as SW480 rereplic inactive, MCF10A rereplic inconclusive, uPA surface inh inconclusive and Giardia killer inactive.
For CC(=O)c1cccc(Nc2cc(C)nc3ccc(C)cc23)c1 the results were SW480 rereplic inactive[9.22 µM], MCF10A rereplic inactive, uPA surface inh inactive and Giardia killer inactive.
CC(C)N(C(=O)[C@H]1C[C@H](CC(=O)NCCN2CCOCC2)C(=O)N2CCc3c([nH]c4ccc(Cl)cc34)[C@]12C)C(C)C was read as SW480 rereplic inactive, MCF10A rereplic inconclusive, uPA surface inh inactive and Giardia killer inactive.
Screening Cc1ncnc(N)c1CCCNc1ccccc1 returned SW480 rereplic inactive, MCF10A rereplic inactive, uPA surface inh inactive and Giardia killer inactive.
For COc1ccc(CCNc2nnc(Sc3nnnn3-c3ccccc3)s2)cc1OC the results were SW480 rereplic 2.91µM, MCF10A rereplic 4.61µM and Giardia killer inactive.
Screening COc1cccc(/C=N/Nc2cc(Cl)nc(C)n2)c1O returned SW480 rereplic 0.29µM, MCF10A rereplic 7.3µM, uPA surface inh inactive and Giardia killer inactive.
Screening O=C1c2ccccc2C(=O)c2c1ncn2-c1ccccc1 returned SW480 rereplic 16µM, MCF10A rereplic inconclusive, uPA surface inh inactive and Giardia killer inactive.
Screening N#CCSc1nc2ccccc2c2nc3ccccc3n12 returned SW480 rereplic inactive, MCF10A rereplic 9.2µM, uPA surface inh inactive and Giardia killer inactive.
`CN(C)C(=O)c1c(NC(=O)c2ccccc2)sc2c1CCC2` gave SW480 rereplic inactive, MCF10A rereplic inactive, uPA surface inh inactive and Giardia killer inactive.
For CC(C)CCN(C(=S)Nc1cccc(F)c1)C(C)c1cccs1 (configuration not stated) the results were SW480 rereplic inactive, MCF10A rereplic 16µM, uPA surface inh inactive and Giardia killer inactive.
`CC1CCCCC12NC(=O)N(CC(=O)NCCc1ccc(S(N)(=O)=O)cc1)C2=O` (configuration not stated) gave SW480 rereplic inactive, MCF10A rereplic inactive, uPA surface inh inactive and Giardia killer inactive.
`CN1c2ccccc2N(C)C1(C)c1ccccc1` gave SW480 rereplic 5.8µM, MCF10A rereplic inconclusive, uPA surface inh inactive and Giardia killer inactive.
For CCCCCCn1c(COc2ccccc2F)nnc1SCC(=O)N1c2ccccc2NC(=O)C1(C)C the results were SW480 rereplic inconclusive, MCF10A rereplic 21µM and Giardia killer inactive.
Cc1ccc(SCc2nc(-c3ccccc3)no2)cc1 was read as SW480 rereplic inactive, MCF10A rereplic inactive, uPA surface inh inactive and Giardia killer inactive.
Cc1nc(-c2ccccc2)sc1C(=O)NN was read as SW480 rereplic inconclusive, MCF10A rereplic 18.4µM, uPA surface inh 10µM and Giardia killer inactive.
O=C(COC(=O)Cn1cnc2ccccc21)Nc1ccc2c(c1)C(=O)c1ccccc1C2=O was read as SW480 rereplic 6.5µM, MCF10A rereplic inconclusive, uPA surface inh 11µM and Giardia killer inactive.
For CNc1ncc(-c2nnnn2-c2ccccc2)c(-c2ccccc2)n1 the results were SW480 rereplic 15µM, MCF10A rereplic inconclusive, uPA surface inh inconclusive and Giardia killer inactive.
Screening CCNc1oc(/C=C/c2ccc(OCC)cc2)nc1C#N returned SW480 rereplic 3.3µM, MCF10A rereplic 2.6µM, uPA surface inh 3.2µM and Giardia killer inactive.
For O=C(NC1CCCCC1)c1n[nH]c2c1CCCCC2 the results were SW480 rereplic inactive, MCF10A rereplic inactive, uPA surface inh 3.2µM and Giardia killer inconclusive.
Screening C=C(C)COc1ccc(-c2nc(N)nc(C(F)(F)F)c2-c2ccc(OC)cc2)c(O)c1 returned SW480 rereplic 21µM, MCF10A rereplic 2.6µM, uPA surface inh inactive and Giardia killer inactive.
Cc1cccc(C(=O)OCC(=O)NC(=O)NCc2ccccc2)c1 was read as SW480 rereplic inactive, MCF10A rereplic inactive, uPA surface inh inactive and Giardia killer inactive.
Screening CCOC(=O)c1cnc(-n2nc(C)cc2C)nc1NCc1ccccc1 returned SW480 rereplic inconclusive, MCF10A rereplic 21µM, uPA surface inh inactive and Giardia killer inactive.
`CCC(=O)Nc1ccc(C2C(=O)c3ccccc3C2=O)cc1` gave SW480 rereplic inactive, MCF10A rereplic inactive, uPA surface inh inactive and Giardia killer -82.
For O=C(Nc1ccccc1)NC1CCS(=O)(=O)C1 (configuration not stated) the results were SW480 rereplic inactive, MCF10A rereplic inactive, uPA surface inh inactive and Giardia killer inactive.
